Measured values published in the supplement of paper PMC3545927.
The list shows a part of the results. No count for the full screen is at hand.

Molecular target: furin, P09958
Assay: furin cleavage Z-score vs untreated control; higher = more cleavage, active = 3.5 or more, inactive = 1 or less, 8 variable residues between constant flanks
Method in brief: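 The cleavage Z-score is the log read count relative to furin-free reactions, lowess-adjusted and scaled by median absolute deviation. Counts came from sequencing DNA released from bead-bound 8-mer peptide–cDNA fusions after digestion with purified furin for 7.5, 15 or 30 min.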
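Also: purified furin at 1:10 enzyme:substrate in 50 mM HEPES pH 7.5.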

Chain of furin, P09958 (P09958 whole entry): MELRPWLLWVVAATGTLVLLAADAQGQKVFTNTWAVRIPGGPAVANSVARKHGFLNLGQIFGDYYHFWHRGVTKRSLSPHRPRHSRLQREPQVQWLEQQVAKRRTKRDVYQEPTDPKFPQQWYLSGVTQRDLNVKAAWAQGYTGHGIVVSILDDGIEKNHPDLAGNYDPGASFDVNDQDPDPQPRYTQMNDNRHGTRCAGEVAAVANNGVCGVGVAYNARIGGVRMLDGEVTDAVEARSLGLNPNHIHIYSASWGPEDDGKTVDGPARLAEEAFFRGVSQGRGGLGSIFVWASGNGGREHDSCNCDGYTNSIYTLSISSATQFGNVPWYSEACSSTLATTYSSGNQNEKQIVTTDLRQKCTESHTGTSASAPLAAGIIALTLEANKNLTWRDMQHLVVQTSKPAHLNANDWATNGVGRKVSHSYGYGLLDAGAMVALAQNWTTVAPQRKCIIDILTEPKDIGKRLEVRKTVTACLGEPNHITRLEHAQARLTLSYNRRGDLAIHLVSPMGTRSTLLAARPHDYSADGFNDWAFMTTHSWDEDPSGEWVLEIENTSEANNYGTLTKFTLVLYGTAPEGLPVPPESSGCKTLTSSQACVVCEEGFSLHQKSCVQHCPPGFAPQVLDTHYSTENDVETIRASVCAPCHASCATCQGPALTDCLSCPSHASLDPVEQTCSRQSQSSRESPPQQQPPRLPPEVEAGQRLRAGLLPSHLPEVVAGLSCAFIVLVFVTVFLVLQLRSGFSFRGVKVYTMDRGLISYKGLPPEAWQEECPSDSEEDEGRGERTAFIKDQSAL

B1: HC993 (peptide)
chain: CAGVLAALAAAGNASASA
furin cleavage Z-score (7.5 min): 1.76
furin cleavage Z-score (15 min): 0.568 (inactive)
furin cleavage Z-score (30 min): -0.149 (inactive)

B2: HC2549 (peptide)
chain: CASTPCSAYLAGNASASA
furin cleavage Z-score (7.5 min): 0.127 (inactive)
furin cleavage Z-score (15 min): -0.0969 (inactive)
furin cleavage Z-score (30 min): 0.416 (inactive)

B3: HC150 (peptide)
chain: CAEVVTRTWVAGNASASA
furin cleavage Z-score (7.5 min): -0.769 (inactive)
furin cleavage Z-score (15 min): -0.617 (inactive)
furin cleavage Z-score (30 min): 1.23

B4: HC1706 (peptide)
chain: CAMEMCSQHLAGNASASA
furin cleavage Z-score (7.5 min): 1.54
furin cleavage Z-score (15 min): 2.05
furin cleavage Z-score (30 min): 0.326 (inactive)

B5: FS-1027 (peptide)
chain: CALPDRRRRFAGNASASA
furin cleavage Z-score (7.5 min): 6.3 (active)
furin cleavage Z-score (15 min): 8.87 (active)
furin cleavage Z-score (30 min): 8.99 (active)

B6: HC1155 (peptide)
chain: CASDFKTWLKAGNASASA
furin cleavage Z-score (7.5 min): -1.27 (inactive)
furin cleavage Z-score (15 min): -1.41 (inactive)
furin cleavage Z-score (30 min): -0.384 (inactive)

B7: FS-2454 (peptide)
chain: CARRRRSLRRAGNASASA
furin cleavage Z-score (7.5 min): 3.55 (active)
furin cleavage Z-score (15 min): 3.5 (active)
furin cleavage Z-score (30 min): 6.12 (active)

B8: FS-1788 (peptide)
chain: CARRRRSLPGAGNASASA
furin cleavage Z-score (7.5 min): 6.91 (active)
furin cleavage Z-score (15 min): 8.64 (active)
furin cleavage Z-score (30 min): 6.57 (active)

B9: FS-2797 (peptide)
chain: CARRRRSLPRAGNASASA
furin cleavage Z-score (7.5 min): 4.48 (active)
furin cleavage Z-score (15 min): 5.79 (active)
furin cleavage Z-score (30 min): 7.11 (active)

B10: HC217 (peptide)
chain: CARRRSRNLGAGNASASA
furin cleavage Z-score (7.5 min): 4.75 (active)
furin cleavage Z-score (15 min): 6.64 (active)
furin cleavage Z-score (30 min): 6.07 (active)

B11: HC625 (peptide)
chain: CAIGGHYVQMAGNASASA
furin cleavage Z-score (7.5 min): 1.06
furin cleavage Z-score (15 min): 1.02
furin cleavage Z-score (30 min): -0.429 (inactive)

B12: HC1286 (peptide)
chain: CAVILDSFDPAGNASASA
furin cleavage Z-score (7.5 min): -0.325 (inactive)
furin cleavage Z-score (15 min): -0.389 (inactive)
furin cleavage Z-score (30 min): 1.13

B13: HC2024 (peptide)
chain: CAVVICSMSYAGNASASA
furin cleavage Z-score (7.5 min): -0.215 (inactive)
furin cleavage Z-score (15 min): -0.424 (inactive)
furin cleavage Z-score (30 min): -0.762 (inactive)

B14: HC2388 (peptide)
chain: CAEVPCHRWSAGNASASA
furin cleavage Z-score (7.5 min): 0.964 (inactive)
furin cleavage Z-score (15 min): 1.69
furin cleavage Z-score (30 min): 1.98

B15: HC370 (peptide)
chain: CASWHLNSTAAGNASASA
furin cleavage Z-score (7.5 min): 0.22 (inactive)
furin cleavage Z-score (15 min): -0.449 (inactive)
furin cleavage Z-score (30 min): 0.876 (inactive)

B16: FS-3031 (peptide)
chain: CARPWRDLPEAGNASASA
furin cleavage Z-score (7.5 min): -1.17 (inactive)
furin cleavage Z-score (15 min): 0.355 (inactive)
furin cleavage Z-score (30 min): -0.221 (inactive)

B17: FS-1783 (peptide)
chain: CARRRRCLNGAGNASASA
furin cleavage Z-score (7.5 min): 5.37 (active)
furin cleavage Z-score (15 min): 5.63 (active)
furin cleavage Z-score (30 min): 3.81 (active)

B18: FS-1672 (peptide)
chain: CAKRRRSLHHAGNASASA
furin cleavage Z-score (7.5 min): 4.3 (active)
furin cleavage Z-score (15 min): 5.5 (active)
furin cleavage Z-score (30 min): 6.07 (active)

B19: HC2575 (peptide)
chain: CASTPCSAHHAGNASASA
furin cleavage Z-score (7.5 min): -0.38 (inactive)
furin cleavage Z-score (15 min): -0.288 (inactive)
furin cleavage Z-score (30 min): 0.459 (inactive)

B20: HC734 (peptide)
chain: CADSRGSLLSAGNASASA
furin cleavage Z-score (7.5 min): -0.053 (inactive)
furin cleavage Z-score (15 min): -0.939 (inactive)
furin cleavage Z-score (30 min): -0.328 (inactive)

B21: FS-2796 (peptide)
chain: CARRRRSLPEAGNASASA
furin cleavage Z-score (7.5 min): 9.29 (active)
furin cleavage Z-score (15 min): 10.5 (active)
furin cleavage Z-score (30 min): 8.81 (active)

B22: FS-376 (peptide)
chain: CARRRRSFRRAGNASASA
furin cleavage Z-score (7.5 min): 5.2 (active)
furin cleavage Z-score (15 min): 6.31 (active)
furin cleavage Z-score (30 min): 8.15 (active)

B23: HC1857 (peptide)
chain: CATSPCSGSWAGNASASA
furin cleavage Z-score (7.5 min): -0.464 (inactive)
furin cleavage Z-score (15 min): -0.0771 (inactive)
furin cleavage Z-score (30 min): -1.88 (inactive)

B24: HC2487 (peptide)
chain: CASFPCSAHLAGNASASA
furin cleavage Z-score (7.5 min): -0.137 (inactive)
furin cleavage Z-score (15 min): -0.966 (inactive)
furin cleavage Z-score (30 min): -0.392 (inactive)

B25: HC192 (peptide)
chain: CAQPIPKARRAGNASASA
furin cleavage Z-score (7.5 min): -0.161 (inactive)
furin cleavage Z-score (15 min): 1.41
furin cleavage Z-score (30 min): -0.434 (inactive)

B26: FS-2056 (peptide)
chain: CARPLRSSERAGNASASA
furin cleavage Z-score (7.5 min): -0.31 (inactive)
furin cleavage Z-score (15 min): -0.454 (inactive)
furin cleavage Z-score (30 min): -0.848 (inactive)

B27: FS-128 (peptide)
chain: CAGPLRSKRRAGNASASA
furin cleavage Z-score (7.5 min): 3.54 (active)
furin cleavage Z-score (15 min): 3.82 (active)
furin cleavage Z-score (30 min): 0.894 (inactive)

B28: HC177 (peptide)
chain: CAGVYLLPRRAGNASASA
furin cleavage Z-score (7.5 min): -0.35 (inactive)
furin cleavage Z-score (15 min): 0.113 (inactive)
furin cleavage Z-score (30 min): 0.636 (inactive)

B29: FS-140 (peptide)
chain: CAQPTRSKRRAGNASASA
furin cleavage Z-score (7.5 min): 8.89 (active)
furin cleavage Z-score (15 min): 11.6 (active)
furin cleavage Z-score (30 min): 8.5 (active)

B30: FS-2747 (peptide)
chain: CARPTRPLEVAGNASASA
furin cleavage Z-score (7.5 min): -0.707 (inactive)
furin cleavage Z-score (15 min): -0.831 (inactive)
furin cleavage Z-score (30 min): 0.199 (inactive)

B31: HC1225 (peptide)
chain: CARLHRFAPPAGNASASA
furin cleavage Z-score (7.5 min): -1.52 (inactive)
furin cleavage Z-score (15 min): 1.01
furin cleavage Z-score (30 min): 0.153 (inactive)

B32: HC530 (peptide)
chain: CALLISQAEAAGNASASA
furin cleavage Z-score (7.5 min): -0.545 (inactive)
furin cleavage Z-score (15 min): -1.15 (inactive)
furin cleavage Z-score (30 min): -0.368 (inactive)

B33: FS-2758 (peptide)
chain: CARQLRSAPPAGNASASA
furin cleavage Z-score (7.5 min): 3.01
furin cleavage Z-score (15 min): 4.5 (active)
furin cleavage Z-score (30 min): 4.16 (active)

B34: HC1346 (peptide)
chain: CAPAPSGCPPAGNASASA
furin cleavage Z-score (7.5 min): -1.72 (inactive)
furin cleavage Z-score (15 min): -0.997 (inactive)
furin cleavage Z-score (30 min): -0.764 (inactive)

B35: FS-2140 (peptide)
chain: CARFWKSAPPAGNASASA
furin cleavage Z-score (7.5 min): -0.578 (inactive)
furin cleavage Z-score (15 min): 0.202 (inactive)
furin cleavage Z-score (30 min): -1.15 (inactive)

B36: HC1542 (peptide)
chain: CAMTRYSAPPAGNASASA
furin cleavage Z-score (7.5 min): 1.05
furin cleavage Z-score (15 min): -0.0414 (inactive)
furin cleavage Z-score (30 min): -1.39 (inactive)

B37: FS-1743 (peptide)
chain: CARLPRGAEAAGNASASA
furin cleavage Z-score (7.5 min): 3.99 (active)
furin cleavage Z-score (15 min): 2.77
furin cleavage Z-score (30 min): 3.19

B38: FS-1782 (peptide)
chain: CARRQRGAEAAGNASASA
furin cleavage Z-score (7.5 min): 0.38 (inactive)
furin cleavage Z-score (15 min): -0.365 (inactive)
furin cleavage Z-score (30 min): 1.17

B39: FS-3233 (peptide)
chain: CARSFRSVRSAGNASASA
furin cleavage Z-score (7.5 min): -0.0905 (inactive)
furin cleavage Z-score (15 min): 1.16
furin cleavage Z-score (30 min): 1.57

B40: FS-1263 (peptide)
chain: CARLPRSVRSAGNASASA
furin cleavage Z-score (7.5 min): 5.43 (active)
furin cleavage Z-score (15 min): 4.73 (active)
furin cleavage Z-score (30 min): 4.77 (active)

B41: FS-2572 (peptide)
chain: CARLPRSAPPAGNASASA
furin cleavage Z-score (7.5 min): 5.97 (active)
furin cleavage Z-score (15 min): 5.41 (active)
furin cleavage Z-score (30 min): 5.19 (active)

B42: FS-1738 (peptide)
chain: CARLGRQVDSAGNASASA
furin cleavage Z-score (7.5 min): 0.0659 (inactive)
furin cleavage Z-score (15 min): 0.283 (inactive)
furin cleavage Z-score (30 min): 1.6

B43: HC938 (peptide)
chain: CALEFWEGVFAGNASASA
furin cleavage Z-score (7.5 min): 0.499 (inactive)
furin cleavage Z-score (15 min): -0.214 (inactive)
furin cleavage Z-score (30 min): -0.35 (inactive)
